High-throughput results from PubChem.
Sfp inh = Sfp phosphopantetheinyl transferase inhibition; Biochemical Sfp PPTase activity, qHTS; Potency, µM, usual class: inhibitors; actives 3.5% (n = 310,000); AID 1490;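 also: the enzyme is Sfp with the accession as filed and its product quenches rhodamine fluorescence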
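Fluorescence-quenching assay: 15 nM Sfp-PPTase preincubated 15 min at room temperature with compound, then 5 uM rhodamine-CoA and 12.5 uM BHQ-2-labelled YbbR peptide added. Fluorescence (ex 525/em 598 nm) read at start and after 30 min; difference gives rate.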
ALDH1A1 inh = ALDH1A1 (human) enzyme inhibition; Potency, µM (doses to about 75.3 µM), actives largely listed as inhibitors; P00352; Purified ALDH1A1, NADH fluorescence, propionaldehyde substrate; actives 7.3% (n = 220,000); active = well fitted inhibition curve with a large enough effect, not every such curve was filed as active; inconclusive = small, poorly fitted or top-dose-only effect, or another doubt; inactive = no such curve, though single readings can be large or run the other way
RORg inh = blocks mouse ROR gamma transcriptional activity; P51450; actives 5.4% (n = 310,000); Potency, µM (top dose mostly 53.6 µM), actives largely listed as inhibitors; Drosophila S2 Gal4-RORgamma UAS-luciferase reporter, 20 h; AID 2551; also: nearly all actives have a fitted effect of over 60% in size
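A Gal4/UAS one-hybrid system in insect cells: metallothionein-promoter Gal4–ROR gamma fusion plus Photinus luciferase reporter. Copper sulfate 700 uM final, 20 hr ambient incubation, luminescent detection after 10 min with reagent.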
PLK1 PBD block = inhibitors of human PLK1 polo-box domain binding | P53350 | Plk1 PBD binding of FITC phosphopeptide, fluorescence polarization | Potency, µM, usual class: inhibitors | actives 2.8% (n = 360,000) | AID 720504; also: series mostly up to about 57 µM; nearly all actives have a fitted effect of over 65% in size
Target sequence (P53350 whole entry, looked up, the tested form may be a part): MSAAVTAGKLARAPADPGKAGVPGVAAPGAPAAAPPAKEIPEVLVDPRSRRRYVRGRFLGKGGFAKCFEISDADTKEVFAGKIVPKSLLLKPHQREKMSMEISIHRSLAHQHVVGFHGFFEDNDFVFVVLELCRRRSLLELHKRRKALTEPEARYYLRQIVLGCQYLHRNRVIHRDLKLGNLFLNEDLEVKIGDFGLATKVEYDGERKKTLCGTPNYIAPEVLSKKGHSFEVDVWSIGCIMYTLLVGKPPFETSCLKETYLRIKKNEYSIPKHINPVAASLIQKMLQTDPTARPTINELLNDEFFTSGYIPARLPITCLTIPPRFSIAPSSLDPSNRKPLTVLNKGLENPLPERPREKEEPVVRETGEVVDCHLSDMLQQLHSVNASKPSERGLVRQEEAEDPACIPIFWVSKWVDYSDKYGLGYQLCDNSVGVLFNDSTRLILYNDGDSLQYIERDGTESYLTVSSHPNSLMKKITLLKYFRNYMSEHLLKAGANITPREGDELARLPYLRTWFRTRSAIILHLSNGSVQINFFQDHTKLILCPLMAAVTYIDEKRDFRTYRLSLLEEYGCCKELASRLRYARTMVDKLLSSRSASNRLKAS
Gal4-VP16 FLuc = inhibits Gal4-VP16 luciferase reporter, ROR gamma counter-screen; Drosophila S2 Gal4-VP16 UAS-luciferase, luminescence, 20 h; Potency, µM (titrated, usually from 53.6 µM), usual class: inhibitors; actives 3.5% (n = 310,000); AID 2546;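 also: Gal4-VP16 expression switched on by copper sulfate through the metallothionein promoter; nearly all actives have a fitted effect of over 50% in size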
Of the large screens only hits and unclear results are named; the others gave an inactive call. Sampled rows, rich in hits. Any-hit rate of the full collection: about 12%. Unless noted, calls follow the shape of the dose curve; as a rule, active = well fitted curve in the direction sought with a large enough effect; inconclusive = small, poorly fitted or top-dose-only effect, or another doubt; inactive = no such curve, though single readings can be large; an effect the other way counts as inactive or inconclusive.

N=C1/C(=C\c2ccc(SCc3ccccc3)o2)C(=O)N=C2SC(CC(=O)N3CCOCC3)=NN12	PLK1 PBD block inconclusive (no result: ALDH1A1 inh)
Cc1ccc(NC(=S)NCc2ccc(S(N)(=O)=O)cc2)c(C)c1	none
CC1(C)CC(Cc2ccc(C(F)(F)F)cn2)N(C(=O)OC(C)(C)C)C1 (configuration not stated)	none (no result: Sfp inh, ALDH1A1 inh, RORg inh, Gal4-VP16 FLuc)
CC(O)CNCCOc1ccccc1OCc1ccccc1 (configuration not stated)	none
CCOc1cc(/C=C(/C#N)C(=O)Nc2ccc(OC)cc2)ccc1OCc1ccc(C(=O)O)cc1	PLK1 PBD block 27µM, Gal4-VP16 FLuc inconclusive (no result: ALDH1A1 inh)
CC1=C(C(=O)O)N2C(=O)C(NC(=O)C(N)C3=CCC=CC3)C2SC1 (configuration not stated)	none (no result: PLK1 PBD block)
CCOc1cc(CNc2ccc3c(c2)CCC3)ccc1O	ALDH1A1 inh inconclusive, PLK1 PBD block inconclusive
COc1ccc(NC(=O)COC(=O)C2CC2)cc1S(=O)(=O)N1CCCCC1	none (no result: Sfp inh, ALDH1A1 inh, RORg inh, Gal4-VP16 FLuc)
COc1cc(SC)ccc1C(=O)Nc1ccc(C)cc1	Sfp inh inconclusive, RORg inh inconclusive, Gal4-VP16 FLuc 20µM
O=C(CSc1ncn[nH]1)c1cccc([N+](=O)[O-])c1	Sfp inh 50µM, ALDH1A1 inh inconclusive, RORg inh inconclusive, PLK1 PBD block inconclusive, Gal4-VP16 FLuc inconclusive
C/C(=N/Nc1ncc(Br)cn1)c1ccc(Br)cc1	PLK1 PBD block 4.7µM (no result: ALDH1A1 inh)
CN(C)CCN(C)Cc1ccc2c(c1)Cc1ccccc1-2	ALDH1A1 inh 11µM (no result: PLK1 PBD block)
CCN(CC)c1ccc(NC(=O)COC(=O)CCC(=O)c2cccs2)cc1	none (no result: Sfp inh, ALDH1A1 inh, RORg inh, Gal4-VP16 FLuc)
c1ccc2c(SCc3cn4ccccc4n3)nncc2c1	Sfp inh 45µM
CN(C)c1ccc(N/C=C/C(=O)c2ccccc2)cc1	Sfp inh 20µM, ALDH1A1 inh inconclusive, RORg inh 5.6µM, Gal4-VP16 FLuc 10µM
NC(=S)N/N=C/c1c(O)ccc2ccccc12	RORg inh 1.1µM, Gal4-VP16 FLuc 4µM (no result: ALDH1A1 inh)
O=C(O)c1cccc(NC(=O)c2cccc(S(=O)(=O)N3CCc4ccccc43)c2)c1	none (no result: ALDH1A1 inh)
Cn1c(=O)c2c(nc(NCc3ccc4c(c3)OCO4)n2Cc2ccccc2F)n(C)c1=O	ALDH1A1 inh 12.6µM, Gal4-VP16 FLuc 17.8µM
CCCCCCC(=O)N(O)C1CC(=O)N(c2ccc(C)cc2)C1=O (configuration not stated)	Sfp inh 20µM, ALDH1A1 inh 0.447µM, RORg inh 11.2µM, PLK1 PBD block 26.7µM, Gal4-VP16 FLuc inconclusive
Cc1nc(-c2cccc(S(=O)(=O)N3CCOCC3)c2)cs1	Sfp inh 40µM, ALDH1A1 inh 4.5µM, PLK1 PBD block 9.5µM
FC(F)(F)c1ccc(-c2nc3ccccc3s2)cc1	none (no result: Sfp inh, ALDH1A1 inh, RORg inh, Gal4-VP16 FLuc)
CC(=O)NC(c1ccc(F)c(F)c1)c1nc(-c2cc3ccccc3o2)cs1 (configuration not stated)	none (no result: Sfp inh, ALDH1A1 inh, RORg inh, Gal4-VP16 FLuc)
CCOCCCNC(=O)c1cc(=O)n(Cc2cccc(C)c2)c2ccccc12	ALDH1A1 inh inconclusive
COc1ccc(S(=O)(=O)N(C)C[C@@H]2OCCCC[C@H](C)Oc3ccc(NC(=O)Nc4ccc(C(F)(F)F)cc4)cc3C(=O)N([C@H](C)CO)C[C@H]2C)cc1	none (no result: Sfp inh, ALDH1A1 inh, RORg inh, Gal4-VP16 FLuc)
COc1ccc2[nH]cc(CCn3ccc(O)c(C/C=C/c4ccccc4)c3=O)c2c1	ALDH1A1 inh 14µM
CCCNC(=O)COC(=O)c1ccc(Cl)c(S(=O)(=O)N2CCCC2)c1	ALDH1A1 inh 7.9µM
c1ccc(-c2nc(-c3ccncc3)n[nH]2)nc1	Sfp inh 14.1µM, RORg inh 5.01µM, Gal4-VP16 FLuc 12.6µM (no result: ALDH1A1 inh)
Cc1c(N)cccc1-c1nc2ccccc2[nH]1	RORg inh 11µM, Gal4-VP16 FLuc inconclusive
O=C(CCC(=O)c1ccc(F)cc1)Nc1ccccc1Cl	PLK1 PBD block 27µM
CCCC(C)NC(=O)CSc1nc(-c2ccccc2)cn1N (configuration not stated)	PLK1 PBD block 27µM
Cc1nnc(SCC(=O)OC2CC(C)CCC2C(C)C)[nH]c1=O (configuration not stated)	ALDH1A1 inh inconclusive
COc1ccc(C)cc1-n1c(C)cc(C=O)c1C	ALDH1A1 inh inconclusive
O=C1CN(C(=O)c2cccc([N+](=O)[O-])c2)CC(=O)N1	none (no result: ALDH1A1 inh)
C/C(=N\NC(=O)c1cc(-c2cccs2)nc2ccccc12)c1ccccn1	ALDH1A1 inh inconclusive, RORg inh 0.1µM, Gal4-VP16 FLuc 0.562µM
COc1ccc(-c2nc(CSCC(=O)N3CCN(C(=O)c4ccco4)CC3)c(C)o2)cc1OC	ALDH1A1 inh 20µM
CCCn1nnnc1NC(=O)COc1ccc(CC)cc1	RORg inh 10µM, Gal4-VP16 FLuc 11µM
CCN(CC)S(=O)(=O)c1ccc(Cl)c(NC(=O)CCCCl)c1	Sfp inh inconclusive (no result: ALDH1A1 inh)
Cc1ccc(C)c(N2CCN(C(=S)NC3CCCCC3)CC2)c1	none
O=C(O)CN1C(=O)O[C@@H](c2ccccc2)C1=O	none (no result: Sfp inh, RORg inh, PLK1 PBD block, Gal4-VP16 FLuc)
O=C(O)Cc1sc(Nc2cccc3ccccc23)nc1-c1ccc(Cl)cc1	PLK1 PBD block 27µM (no result: ALDH1A1 inh)
O=C(CSc1nncc2ccccc12)Nc1cccc(C(=O)O)c1	Sfp inh inconclusive, PLK1 PBD block 18.9µM (no result: ALDH1A1 inh)
O=C(CCc1nc2ccccc2[nH]1)Nc1ccc2c(c1)OCO2	ALDH1A1 inh 10µM
CCCn1c(NC(=O)C2CCN(C(=O)c3ccccc3C)CC2)nc2ccccc21	none (no result: Sfp inh, ALDH1A1 inh, RORg inh, Gal4-VP16 FLuc)
COc1ccccc1N1CCN(C(=O)c2cccc(C(=O)N3CCN(c4ccccc4OC)CC3)c2)CC1	none (no result: ALDH1A1 inh)
O=c1cc(-c2ccccc2)[nH]n1-c1ccc([N+](=O)[O-])cc1	RORg inh inconclusive, PLK1 PBD block 21µM, Gal4-VP16 FLuc inconclusive
Cc1ccc(C(CC(=O)c2ccc(Cl)cc2)C(=O)O)cc1 (configuration not stated)	none
CCN(CC)CCN1C2=C(C(=O)CC(C)(C)C2)C(c2cccc(F)c2)C2=C1CC(C)(C)CC2=O	ALDH1A1 inh inconclusive
COc1cccc(/C=N/Nc2ncnc3scc(-c4ccccc4)c23)c1O	Sfp inh inconclusive, RORg inh 2.82µM, Gal4-VP16 FLuc 12.6µM
CC1=NN(c2ccccc2)C(=O)C1N=Nc1cccc(O)c1 (configuration not stated)	RORg inh inconclusive, Gal4-VP16 FLuc inconclusive (no result: ALDH1A1 inh)
CCOC(=O)c1oc2ccccc2c1CSc1nnnn1-c1ccccc1	ALDH1A1 inh 6.3µM
CCOC(=O)C1=CN(C(=O)OC(C)(C)C)C(CN2C(=O)COCC2=O)C1 (configuration not stated)	Gal4-VP16 FLuc inconclusive (no result: ALDH1A1 inh, PLK1 PBD block)
O=C(O)c1ccccc1-n1ncc2c1/C(=C/c1ccc(Cl)cc1)CC2	ALDH1A1 inh 22µM (no result: PLK1 PBD block)
CCSc1nc(-c2ccccc2)nc(C(Cl)Cl)n1	RORg inh 1.26µM, Gal4-VP16 FLuc 10µM
